Experimental data as given in PubChem BioAssay AID1159580 (chemical genetic matrix, 2015).
Screen size: about 5,500 compounds; about 2,000 (36%) were called active. About 18% were inconclusive and are not listed. Rule as the data show it: active = normalized growth mostly below about 0.91 (no sharp cut-off); inconclusive = no clear call, values can overlap the other calls; inactive = mostly above about 0.92. Some of the results follow.

Experiment: chemical genetic growth profiling, strain panel (AID 1159580);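 also: tested at 20 µM; growth read once vehicle control cultures reached saturation at 30 °C; 1 = growth at the plate median or of vehicle wells; lower values mean less growth of the strain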
Details: S. cerevisiae deletion strains, growth OD
[1] = locus YMR263W, strain SAP30, stronger effect = lower value
[2] = locus YMR307W, strain GAS1, stronger effect = lower value
[3] = locus YNL153C, strain GIM3, stronger effect = lower value
[4] = locus YPL055C, strain LGE1, stronger effect = lower value
[5] = locus YPL241C, strain CIN2, stronger effect = lower value

Measured: normalized growth

O=C(Nc1ccccc1)NC1CCCC1
inactive: locus YAL013W, strain DEP1, stronger effect = lower value 1.02 | locus YBR229C, strain ROT2, stronger effect = lower value 0.983 | locus YCL061C, strain MRC1, stronger effect = lower value 1.02 | locus YDL101C, strain DUN1, stronger effect = lower value 0.989 | locus YDL134C, strain PPH21, stronger effect = lower value 1.01 | locus YDR150W, strain NUM1, stronger effect = lower value 0.983 | locus YEL061C, strain CIN8, stronger effect = lower value 0.965 | locus YGR078C, strain PAC10, stronger effect = lower value 1.01 | locus YHR030C, strain SLT2, stronger effect = lower value 1.07 | locus YHR087W, strain rtc3, stronger effect = lower value 0.997 | locus YJR043C, strain POL32, stronger effect = lower value 1.04 | locus YJR075W, strain HOC1, stronger effect = lower value 0.992 | locus YKL190W, strain CNB1, stronger effect = lower value 0.991 | locus YLR039C, strain RIC1, stronger effect = lower value 1.01 | locus YLR058C, strain SHM2 (second series), stronger effect = lower value 0.997 | locus YLR085C, strain ARP6, stronger effect = lower value 0.991 | locus YLR262C, strain YPT6, stronger effect = lower value 1.05 | locus YML094W, strain GIM5, stronger effect = lower value 0.96 | locus YMR219W, strain ESC1, stronger effect = lower value 0.997 | [1] 1.01 | [2] 1.03 | locus YNL128W, strain TEP1, stronger effect = lower value 0.941 | [3] 1.01 | locus YNL298W, strain CLA4 (second series), stronger effect = lower value 0.985 | locus YNL322C, strain KRE1, stronger effect = lower value 0.996 | locus YNR030W, strain Alg12, stronger effect = lower value 1 | [4] 1.02 | [5] 0.99 | locus YPR135W, strain CTF4, stronger effect = lower value 1.13

CCCn1c(=O)c2[nH]c(-c3ccc(OCC(=O)Nc4ccc(C#N)cc4)cc3)nc2n(CCC)c1=O
inactive: locus YAL040C, strain CLN3, stronger effect = lower value 0.979 | locus YCL061C, strain MRC1 (second series), stronger effect = lower value 0.998 | locus YDR363W, strain ESC2, stronger effect = lower value 1.02 | locus YER002W, strain NOP16, stronger effect = lower value 1 | locus YGR229C, strain SMI1, stronger effect = lower value 0.995 | [1] 0.982 | [2] 1.02 | [3] 1.01 | locus YNL175C, strain NOP13, stronger effect = lower value 0.994 | locus YNL197C, strain WHI3, stronger effect = lower value 0.978 | locus YNL224C, strain SQS1, stronger effect = lower value 0.992 | locus YOR083W, strain WHI5 (second series), stronger effect = lower value 0.992 | [4] 0.998 | [5] 0.973
